Assay [1] in a line: qHTS assay to identify small molecule antagonists of the thyroid receptor (TR) signaling pathway (AID 743065). Note: series mostly up to about 70 µM; nearly all actives have a fitted effect of over 55% in size. In a few lines: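 GH3.TRE-Luc rat pituitary cells (two TREs driving luciferase) were dosed with compound, then stimulated with 1 nM T3 (final) for 23.5 h at 37 C. ONE-Glo luminescence was the read-out, with CellTiter-Fluor fluorescence as the cytotoxicity counter-screen.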
Background: Quantitative high-throughput screening tests each substance at several concentrations.

Assay [2] deals with thyroid hormone receptor (rat, GH3 cells). Description: qHTS assay to identify small molecule agonists of the thyroid receptor (TR) signaling pathway (AID 743066; calls by dose curve).
Assay [3] addresses Estrogen receptor (Homo sapiens) (UniProt P03372). Description: qHTS assay to identify small molecule antagonists of the estrogen receptor alpha (ER-alpha) signaling pathway (AID 743069; active = well fitted curve in the direction sought with a large enough effect in the signal ratio in the repeat runs, not every such curve was filed as active; the % refers to the signal ratio). In a few lines: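 HEK293 ER-alpha-UAS-bla GripTite cells, held overnight in 2% charcoal-stripped FBS, 5,000 cells/well, preincubated 4 h, then compound plus 17beta-estradiol for 18 h at 37C. Beta-lactamase read by LiveBLAzer B/G FRET substrate, 2 h at room temperature.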

The nature of assay [4]: qHTS assay to identify small molecule antagonists of the estrogen receptor alpha (ER-alpha) signaling pathway - cell viability counter screen (AID 743074; calls by dose curve;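 note: HEK293 cells carrying ER-alpha-UAS-bla reporter stimulated with 17beta-estradiol; nearly all actives have a fitted effect of over 45% in size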).
Assay [5] addresses Estrogen receptor (Homo sapiens) (UniProt P03372). Description: qHTS assay to identify small molecule agonists of the estrogen receptor alpha (ER-alpha) signaling pathway (AID 743075; calls by dose curve).
Assay [6] shares this target. Description: qHTS assay to identify small molecule agonists of the estrogen receptor alpha (ER-alpha) signaling pathway using the BG1 cell line (AID 743079). Note: nearly all actives have a fitted effect of over 20% in size. Note: potency is the fitted concentration of half-maximal effect.
Assay [7] is described as follows: qHTS assay to identify small molecule antagonists of the estrogen receptor alpha (ER-alpha) signaling pathway using the BG1 cell line (AID 743080; calls by dose curve;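 note: BG1 cells stimulated with 17beta-estradiol alongside compound; series mostly up to about 70 µM; nearly all actives have a fitted effect of over 25% in size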). An outline of the steps:
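Luminescence from a 4×ERE-luciferase reporter in BG1-Luc-4E2 cells served as read-out. Cells, pre-cultured 5 days in stripped-serum phenol-red-free medium, were exposed to compound with 17beta-estradiol co-stimulation for 21.5 h at 37 C.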

Assay [8] is described as follows: qHTS assay to identify small molecule antagonists of the estrogen receptor alpha (ER-alpha) signaling pathway using the BG1 cell line - cell viability counter screen (AID 743081).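 Note: compound given together with 17beta-estradiol as the ER stimulus; series mostly up to about 70 µM; nearly all actives have a fitted effect of over 45% in size.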
In the next assay the target is Aromatase (Homo sapiens) (UniProt P11511). As to the kind of experiment: qHTS assay to identify aromatase inhibitors (AID 743083). Note: series mostly up to about 70 µM; nearly all actives have a fitted effect of over 55% in size.
Sequence of Aromatase (Homo sapiens) (P11511 whole entry, looked up): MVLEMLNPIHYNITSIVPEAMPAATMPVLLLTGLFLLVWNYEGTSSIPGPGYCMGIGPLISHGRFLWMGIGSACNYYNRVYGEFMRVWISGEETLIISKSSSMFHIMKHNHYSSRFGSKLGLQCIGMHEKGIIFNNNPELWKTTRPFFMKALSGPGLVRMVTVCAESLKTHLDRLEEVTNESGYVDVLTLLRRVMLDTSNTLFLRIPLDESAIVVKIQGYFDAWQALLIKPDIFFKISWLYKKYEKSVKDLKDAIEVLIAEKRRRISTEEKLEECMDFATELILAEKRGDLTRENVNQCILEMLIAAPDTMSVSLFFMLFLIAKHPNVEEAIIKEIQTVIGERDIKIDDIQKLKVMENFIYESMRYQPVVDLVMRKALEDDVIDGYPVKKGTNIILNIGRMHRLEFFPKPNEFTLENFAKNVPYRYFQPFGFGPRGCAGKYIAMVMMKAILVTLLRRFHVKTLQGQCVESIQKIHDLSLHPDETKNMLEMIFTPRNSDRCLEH
A short description of assay [9]: qHTS assay to identify aromatase inhibitors - cell viability counter screen (AID 743084).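 Note: cells stimulated with testosterone during compound exposure; nearly all actives have a fitted effect of over 55% in size.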
For assay [10], the target named is Aryl hydrocarbon receptor (Homo sapiens) (UniProt P35869). As to the kind of experiment: qHTS assay to identify small molecule that activate the aryl hydrocarbon receptor (AhR) signaling pathway (AID 743085).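 Note: HG2L7.5c1 human HepG2 liver cells with stably integrated DRE-driven firefly reporter; series mostly up to about 70 µM; nearly all actives have a fitted effect of over 15% in size.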 In a few lines: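 Stably transfected human liver carcinoma cells (HG2L7.5c1; 20 DRE-firefly luciferase) were incubated 5 h, dosed, and kept 24 h at 37C. Agonism was scored from increased luciferase luminescence.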
Sequence of Aryl hydrocarbon receptor (Homo sapiens) (P35869 whole entry, looked up): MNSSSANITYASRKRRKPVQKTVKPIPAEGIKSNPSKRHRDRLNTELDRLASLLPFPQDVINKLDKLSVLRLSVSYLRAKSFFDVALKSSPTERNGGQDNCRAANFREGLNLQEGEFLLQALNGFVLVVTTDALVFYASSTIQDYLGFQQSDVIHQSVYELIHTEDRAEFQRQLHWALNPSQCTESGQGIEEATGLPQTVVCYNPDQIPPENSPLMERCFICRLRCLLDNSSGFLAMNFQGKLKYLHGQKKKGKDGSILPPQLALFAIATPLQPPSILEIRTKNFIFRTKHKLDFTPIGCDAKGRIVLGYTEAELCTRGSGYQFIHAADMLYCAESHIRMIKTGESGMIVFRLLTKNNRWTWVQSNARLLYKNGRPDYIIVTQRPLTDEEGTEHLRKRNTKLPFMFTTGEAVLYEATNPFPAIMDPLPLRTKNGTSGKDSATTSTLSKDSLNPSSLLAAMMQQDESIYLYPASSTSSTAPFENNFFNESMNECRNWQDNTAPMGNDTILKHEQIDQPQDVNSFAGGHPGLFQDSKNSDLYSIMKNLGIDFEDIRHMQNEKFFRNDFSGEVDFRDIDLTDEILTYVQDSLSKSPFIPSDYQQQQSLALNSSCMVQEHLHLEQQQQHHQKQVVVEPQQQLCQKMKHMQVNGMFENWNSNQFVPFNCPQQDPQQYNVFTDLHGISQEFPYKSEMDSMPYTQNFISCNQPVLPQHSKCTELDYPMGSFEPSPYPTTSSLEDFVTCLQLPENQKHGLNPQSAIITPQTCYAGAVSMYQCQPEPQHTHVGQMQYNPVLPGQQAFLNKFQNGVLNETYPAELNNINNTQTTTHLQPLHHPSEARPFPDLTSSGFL

Assay [11] can be described thus: qHTS assay to identify small molecule that activate the aryl hydrocarbon receptor (AhR) signaling pathway - cell viability counter screen (AID 743086).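 Note: HepG2 liver cells carrying the AhR DRE luciferase reporter; series mostly up to about 70 µM; nearly all actives have a fitted effect of over 45% in size.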 An outline of the steps:
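HepG2-AhR-luc (HG2L7.5c1) cells, 4000/well, treated 24 h at 37 C with compound; viability measured as CellTiter-Fluor fluorescence after 30 min in the same wells as the luciferase read.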

Assay [12] concerns the target Peroxisome proliferator-activated receptor gamma (Homo sapiens) (UniProt P37231). As to the kind of experiment: qHTS assay to identify small molecule agonists of the peroxisome proliferator-activated receptor gamma (PPARg) signaling pathway (AID 743094; active = well fitted activation curve with a large enough effect in the signal ratio in the repeat runs, not every such curve was filed as active; the % refers to the signal ratio). An outline of the steps:
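Compounds dissolved in DMSO were added to PPARg UAS-bla HEK293H cells for 17 h at 37C, and reporter expression was quantified by fluorescence intensity after 1 h with LiveBLAzer B/G FRET substrate.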

Assay [13] has the same target. As to the kind of experiment: qHTS assay to identify small molecule antagonists of the peroxisome proliferator-activated receptor gamma (PPARg) signaling pathway (AID 743191; calls by dose curve; note: series mostly up to about 63 µM; nearly all actives have a fitted effect of over 30% in size). An outline of the steps:
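GeneBLAzer PPARg UAS-bla HEK293H cells, 5 h post-plating, exposed to compounds 17 h at 37C. LiveBLAzer B/G FRET substrate added for 1 h at room temperature; beta-lactamase reporter read by fluorescence intensity.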

Assay [14] in a line: qHTS assay to identify small molecule antagonists of the peroxisome proliferator-activated receptor gamma (PPARg) signaling pathway - cell viability counter screen (AID 743194). Note: nearly all actives have a fitted effect of over 55% in size. In a few lines: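 Cytotoxicity counter screen in PPARg-bla HEK293H cells, same wells as reporter assay. Compounds plus 50 nM rosiglitazone (final) for 17 h at 37 C, then viability read by CellTiter-Glo luminescence.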

A short description of assay [15]: qHTS assay for small molecule agonists of the antioxidant response element (ARE) signaling pathway - cell viability counter screen (AID 743203; calls by dose curve; note: nearly all actives have a fitted effect of over 55% in size). An outline of the steps:
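Following 16 hrs of compound treatment at 37C, HepG2 cells with an ARE-controlled beta-lactamase gene were lysed with CellTiter-Glo. Luminescence was read after 30 min at room temperature.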

Assay [16] can be described thus: qHTS assay for small molecule activators of the heat shock response signaling pathway - cell viability counter screen (AID 743209). Note: nearly all actives have a fitted effect of over 50% in size. An outline of the steps:
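Readout: CellTiter-Glo luminescence, 30 min at room temperature. System: HSE-bla HeLa cells, 1500/well, plated overnight. Treatment: compounds in DMSO, 5 h at 37 C.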

Assay [17] is described as follows: qHTS assay for small molecule activators of the heat shock response signaling pathway (AID 743210; active = well fitted activation curve with a large enough effect in the signal ratio in the repeat runs, with a control signal flat, not every such curve was filed as active; the % refers to the signal ratio; note: series mostly up to about 63 µM). An outline of the steps: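 HSE-bla HeLa cells (beta-lactamase reporter under heat shock response elements), plated overnight, then exposed to compounds 5 h at 37 C; LiveBLAzer B/G FRET substrate added, 2.5 h at room temperature, fluorescence intensity read.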
The nature of assay [18]: qHTS assay to identify small molecule agonists of the peroxisome proliferator-activated receptor delta (PPARd) signaling pathway - cell viability counter screen (AID 743211). Note: nearly all actives have a fitted effect of over 55% in size. An outline of the steps:
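In the same wells used for beta-lactamase reporter measurement, cytotoxicity is scored by CellTiter-Glo. HEK293H PPARd-bla cells receive compound for 17 h at 37C following a 5 h settling period.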

Assay [19] is described as follows: qHTS assay for small molecule agonists of the antioxidant response element (ARE) signaling pathway (AID 743202; active = well fitted activation curve with a large enough effect in the signal ratio in the repeat runs, not every such curve was filed as active; the % refers to the signal ratio). An outline of the steps: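 ARE-bla HepG2 cells (beta-lactamase reporter under the antioxidant response element), plated 5 hours, then exposed to compounds 16 hours at 37 C. LiveBLAzer B/G FRET substrate added for 2 hours at room temperature; fluorescence intensity read.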

Records with an inconclusive call do not appear. Unmarked numbers belong to inactive results. Calls of active or inactive are those of the source. Unless noted, calls come from the whole dose curve; as a rule, active = well fitted curve in the direction sought with a large enough effect in the repeat runs; inconclusive = weak or mixed curves; inactive = no such curve, though single readings can be large; an effect the other way counts as inactive or inconclusive.

Sequence of Peroxisome proliferator-activated receptor gamma (Homo sapiens) (P37231 whole entry, looked up): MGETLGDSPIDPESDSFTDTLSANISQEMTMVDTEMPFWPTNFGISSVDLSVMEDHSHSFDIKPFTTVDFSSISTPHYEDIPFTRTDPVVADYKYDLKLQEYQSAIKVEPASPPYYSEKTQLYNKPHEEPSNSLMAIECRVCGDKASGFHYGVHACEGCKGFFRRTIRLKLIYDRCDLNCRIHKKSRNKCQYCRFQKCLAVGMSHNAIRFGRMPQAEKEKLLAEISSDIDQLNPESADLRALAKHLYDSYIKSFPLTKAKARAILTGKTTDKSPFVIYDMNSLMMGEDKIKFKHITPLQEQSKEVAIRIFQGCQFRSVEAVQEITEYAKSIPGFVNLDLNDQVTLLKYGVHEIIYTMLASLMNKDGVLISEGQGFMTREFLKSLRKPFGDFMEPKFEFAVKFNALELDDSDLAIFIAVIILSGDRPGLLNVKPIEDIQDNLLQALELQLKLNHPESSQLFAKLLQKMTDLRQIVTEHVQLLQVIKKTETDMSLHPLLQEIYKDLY
Sequence of Estrogen receptor (Homo sapiens) (P03372 whole entry, looked up): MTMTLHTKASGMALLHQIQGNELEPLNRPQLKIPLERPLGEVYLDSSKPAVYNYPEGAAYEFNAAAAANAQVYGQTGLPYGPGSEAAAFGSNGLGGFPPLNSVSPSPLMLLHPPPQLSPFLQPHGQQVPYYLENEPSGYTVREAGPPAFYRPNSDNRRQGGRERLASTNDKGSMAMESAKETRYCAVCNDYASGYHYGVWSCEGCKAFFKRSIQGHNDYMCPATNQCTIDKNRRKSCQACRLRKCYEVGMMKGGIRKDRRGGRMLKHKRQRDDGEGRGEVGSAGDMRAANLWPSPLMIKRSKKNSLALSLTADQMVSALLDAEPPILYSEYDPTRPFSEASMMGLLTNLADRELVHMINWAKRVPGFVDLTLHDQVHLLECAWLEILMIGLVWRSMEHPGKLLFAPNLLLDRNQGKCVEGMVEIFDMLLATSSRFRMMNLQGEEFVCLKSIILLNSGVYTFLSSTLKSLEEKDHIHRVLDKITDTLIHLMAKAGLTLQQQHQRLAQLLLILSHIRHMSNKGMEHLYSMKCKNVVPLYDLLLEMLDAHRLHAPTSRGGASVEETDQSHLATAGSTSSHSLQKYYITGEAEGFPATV

As to `C[C@@H](CN1CC(=O)NC(=O)C1)N1CC(=O)NC(=O)C1`, the Potency result in assay [1], in [2], in assay [4], in [5], in assay [6] and in [7] was “inactive” in each case. Also, the Potency entry (with Aromatase (Homo sapiens); in assay [10]; in [16]) was “inactive” each time. Further, the outcome in [3], in assay [8], in assay [9], in assay [11], in assay [12] and in assay [13] was inactive. For the same molecule, the outcome in [14], in assay [15], in assay [17] and in assay [18] was inactive.
Take `C=CCOC(=O)CCCCCCCC`: the Potency entry in assay [1], in assay [2], in assay [4], in assay [5], in [6] and in [7] was “inactive” each time. Moreover, the Potency result (in the assay with Aromatase (Homo sapiens); in [10]; in assay [19]; in [16]) was “inactive” each time. For the same molecule, the outcome in [3], in assay [8], in [9], in [11], in assay [12] and in [14] was inactive. In addition, the outcome in assay [15] and in assay [17] was inactive.
Take `CCC(=O)OCCOc1ccccc1`: the Potency entry in assay [1], in [2], in assay [4], in assay [5], in [6] and in [7] was “inactive” throughout. The Potency entry (in the assay with Aromatase (Homo sapiens); in assay [10]) was “inactive” throughout. Moreover, the molecule was called inactive in [3], in [8], in [9], in assay [11], in assay [12] and in assay [13]. Further, the molecule was classed as inactive in assay [14], in assay [15], in [17] and in [18].
In the case of `C=CC(C)(CCC=C(C)C)OC(=O)C(C)C` (stereo unspecified), the Potency result in [1], in assay [2], in [4], in [5], in [6] and in assay [7] was “inactive” throughout. Also, the Potency entry (in the assay with Aromatase (Homo sapiens); in [10]; in assay [19]; in [16]) was “inactive” throughout. The molecule was classed as inactive in [3], in assay [8], in [9], in [11], in [12] and in [13]. Further, the molecule was classed as inactive in [14], in assay [15], in assay [17] and in [18].
For the molecule `CCCc1ccc(O)c(OC)c1`, the Potency entry in assay [1], in [2], in assay [4], in assay [5], in assay [6] and in [7] was “inactive” each time. The Potency result (in the assay with Aromatase (Homo sapiens); in [10]; in assay [19]; in [16]) was “inactive” in each case. For the same molecule, the result in [3], in assay [8], in assay [9], in assay [11], in assay [12] and in [13] was inactive. Further, the molecule was classed as inactive in assay [17] and in [18].
Consider `N[C@H]1C(O)O[C@H](CO)[C@@H](O)[C@@H]1O` (stereo partly specified), for which the Potency entry (in assay [1]; in assay [2]; in assay [4]; in assay [5]; in [7]; with Aromatase (Homo sapiens)) was “inactive” in each case. The Potency entry in assay [10] and in assay [16] was “inactive” throughout. Besides, the result in assay [3], in [8], in [9], in assay [11], in assay [12] and in assay [13] was inactive. Moreover, the outcome in assay [14], in assay [15], in assay [17] and in [18] was inactive. Besides, in assay [6], the Potency was 531 nM (active).
Take `O=Cc1ccc(C(=O)O)cc1`: the Potency result in assay [1], in assay [2], in assay [4], in assay [5], in [6] and in assay [7] was “inactive” each time. The Potency entry (in the assay with Aromatase (Homo sapiens); in [10]) was “inactive” each time. Further, the outcome in assay [3], in assay [8], in assay [9], in [11], in [12] and in [13] was inactive. In addition, the outcome in [15] and in [17] was inactive.
In the case of `CN(C)CCc1c[nH]c2ccc(CS(=O)(=O)N3CCCC3)cc12`, the Potency entry in assay [1], in [2], in assay [4], in assay [5], in assay [6] and in assay [7] was “inactive” each time. Besides, the Potency entry (with Aromatase (Homo sapiens); in [10]; in [19]; in assay [16]) was “inactive” in each case. Moreover, the outcome in assay [3], in [8], in [9], in assay [11], in assay [12] and in [14] was inactive. The result in assay [17] and in assay [18] was inactive.

The values above are taken from PubChem BioAssay (Tox21).
